We go through 17 compounds from PubChem BioAssay (NCATS).

Records with an inconclusive call do not appear. Active and inactive are the calls of the source. Calls follow the shape of the dose curve; as a rule, active = well fitted curve in the direction sought with a large enough effect; inconclusive = small, poorly fitted or top-dose-only effect, or another doubt; inactive = no such curve, though single readings can be large; an effect the other way counts as inactive or inconclusive.

A short description of assay [1]: Quantitative High-Throughput drug screen in 47 multiple myeloma cell lines against the NCATS MIPE library collection: EJM_DSMZ cell viability assay (AID 1918926; also: nearly all actives have a fitted effect of over 30% in size). Put shortly:
(§1)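 Luminescent ATP measurement with CellTiter-Glo gives viability, scaled between DMSO-only wells (100%) and media-only wells (0%). Cells, 500 per well, faced library compounds for 48 hours at 37C.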

Assay [2] can be described thus: Quantitative High-Throughput drug screen in 47 multiple myeloma cell lines against the NCATS MIPE library collection: AMO1_DSMZ cell viability assay (AID 1918927; also: nearly all actives have a fitted effect of over 30% in size). Summed up: as §1
Assay [3] is described as follows: Quantitative High-Throughput drug screen in 47 multiple myeloma cell lines against the NCATS MIPE library collection: ARP1_JJKsccF8 cell viability assay (AID 1918928; also: nearly all actives have a fitted effect of over 40% in size). Put shortly:
(§2)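 500 cells/well; MIPE 4.0 library pinned in; 48 h, 37 °C, 5% CO2; CellTiter-Glo ATP luminescence. Controls: DMSO = 100% viability, medium only = 0%.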

Assay [4] can be described thus: Quantitative High-Throughput drug screen in 47 multiple myeloma cell lines against the NCATS MIPE library collection: ARD_JJKsccE7 cell viability assay (AID 1918929). Put shortly: as §1
The nature of assay [5]: Quantitative High-Throughput drug screen in 47 multiple myeloma cell lines against the NCATS MIPE library collection: Karpas620_DSMZ cell viability assay (AID 1918959). Also: nearly all actives have a fitted effect of over 30% in size. Put shortly: (§3)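 We plated 500 myeloma cells per well, pinned in MIPE 4.0 compounds, and incubated for 48 hours at 37C. ATP was then quantified with CellTiter-Glo, with DMSO and media-only wells defining 100% and 0%.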

The nature of assay [6]: Quantitative High-Throughput drug screen in 47 multiple myeloma cell lines against the NCATS MIPE library collection: KMM1_JCRB cell viability assay (AID 1918960). Also: nearly all actives have a fitted effect of over 30% in size. Put shortly:
as §2

Assay [7] in a line: Quantitative High-Throughput drug screen in 47 multiple myeloma cell lines against the NCATS MIPE library collection: KHM11_PLB cell viability assay (AID 1918962). Also: nearly all actives have a fitted effect of over 35% in size. Summed up: as §3
Assay [8] can be described thus: Quantitative High-Throughput drug screen in 47 multiple myeloma cell lines against the NCATS MIPE library collection: JIM3_ECACC cell viability assay (AID 1918963; also: nearly all actives have a fitted effect of over 35% in size). Put shortly: as §3
Assay [9] is described as follows: Quantitative High-Throughput drug screen in 47 multiple myeloma cell lines against the NCATS MIPE library collection: JIM1_ECACC cell viability assay (AID 1918964). Put shortly: as §1
A short description of assay [10]: Quantitative High-Throughput drug screen in 47 multiple myeloma cell lines against the NCATS MIPE library collection: Karpas417_ECACC cell viability assay (AID 1918961). Particulars: Karpas417 myeloma viability, CellTiter-Glo ATP luminescence, 48 h; viability (% of DMSO): at 45.8 µM (top of the series). Put shortly:
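Viability readout: CellTiter-Glo luminescence following 5 min room-temperature incubation with reagent. Prior exposure: 48 h, 37C, humidified 5% CO2, 500 cells per well.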
(Cellular ATP, detected with luciferase, serves as a proxy for viable cell number.)
Potency is read from the fitted curve at half-maximal effect.

As for `CC(=O)Nc1ccc([C@H](C)C(=O)Nc2ncc(C(C)C)s2)cc1`, the Potency in assay [1] is 0.743 µM (active); in assay [2], 0.662 µM (active); in assay [3], 2.64 µM (active); in assay [4], 1.18 µM (active); in assay [5] it was 2.35 µM (active); in assay [6] it was 5.26 µM (active). In addition, the Potency is 4.69 µM (active) in [7], 7.43 µM (active) in assay [8] and 1.66 µM (active) in assay [9].
Take `O=C(CCCCCCC(=O)Nc1ccccc1)NO`: the Potency in assay [1] is 7.43 µM (active); in assay [2], 1.05 µM (active); in [3], 0.833 µM (active); in assay [4], 1.18 µM (active); in [5] it was 3.32 µM (active); in assay [6], 1.32 µM (active). For the same compound, the Potency is 1.05 µM (active) in assay [10], 7.43 µM (active) in assay [7] and 2.35 µM (active) in assay [9].
On to `N#CC1(c2ccc(NC(=O)c3cccnc3NCc3ccncc3)cc2)CCCC1`, for which the Potency result in assay [1], in [2], in assay [3], in assay [4], in assay [5] and in [6] was “inactive” throughout. Further, the Potency entry in [7], in assay [8] and in assay [9] was “inactive” in each case.
For `CC[C@@]1(O)C[C@H](O[C@H]2C[C@H](N(C)C)[C@H](O[C@H]3C[C@H](O)[C@H](O[C@H]4CCC(=O)[C@H](C)O4)[C@H](C)O3)[C@H](C)O2)c2c(cc3c(c2O)C(=O)c2c(O)cccc2C3=O)[C@@H]1C(=O)OC`, the Potency in [1] was 0.469 µM (active); in assay [2] it was 0.833 µM (active); in assay [3] it was 1.05 µM (active); in assay [4], 5.26 µM (active); in assay [6], 5.9 µM (active); in assay [7], 0.132 µM (active). Further, the Potency in assay [8] was 0.332 µM (active).
Turning to `O=C(NCc1ccccc1)c1csc(Nc2ccncn2)n1`, the Potency in assay [1] is 18.7 µM (active); in [2], 9.35 µM (active); in assay [3], 23.5 µM (active); in assay [4] it was 10.5 µM (active); in assay [5], 6.62 µM (active); in assay [6], 9.35 µM (active). In addition, the Potency is 10.5 µM (active) in [10], 20.9 µM (active) in [7], 14.8 µM (active) in assay [8] and 6.62 µM (active) in [9].
For `Cc1nc(N)sc1-c1ccnc(Nc2ccc(N3CCOCC3)cc2)n1`, the Potency in assay [1] is 18.7 µM (active); in [2], 2.64 µM (active); in assay [3], 8.33 µM (active); in assay [4], 5.26 µM (active); in assay [5] it was 20.9 µM (active); in assay [6], 4.69 µM (active). For the same compound, the Potency is 6.62 µM (active) in [7] and 14.8 µM (active) in [8].
As for `COc1cc(NC(=O)c2ccc(-c3ccc(Cl)cc3)o2)cc(OC)c1`, the Potency result in assay [1] and in assay [3] was “inactive” each time. The Potency in assay [2] was 7.43 µM (active); in [5], 20.9 µM (active); in assay [6], 16.6 µM (active); in assay [10], 2.96 µM (active); in [7], 14.8 µM (active).
In the case of `O=C(CCN1CCN(C(=O)OCc2cc(Cl)cc(Cl)c2)CC1)c1ccc2[nH]c(=O)oc2c1`, the Potency result in [1], in [3], in [6] and in assay [8] was “inactive” throughout. Further, the values for the Potency in [2], in assay [4] and in assay [7] were 1.18 µM (active), 0.0166 µM (active) and 2.64 µM (active), respectively.
Turning to `COc1cc2nc(-c3ccc(N4CCN(C)CC4)cc3)nc(NCCN3CCOCC3)c2cc1OC`, the Potency is 0.0264 µM (active) in [1]; 0.148 µM (active) in assay [2]; 0.059 µM (active) in [3]; 0.296 µM (active) in assay [4]; 0.118 µM (active) in assay [5]; 0.0469 µM (active) in assay [6]. Besides, the Potency was 0.0166 µM (active) in assay [10], 0.235 µM (active) in assay [7], 0.148 µM (active) in assay [8] and 0.166 µM (active) in assay [9].
`Nc1ncnc2c1nc(Cl)n2[C@@H]1O[C@H](CO)[C@@H](O)[C@@H]1O`: the Potency was 18.7 µM (active) in assay [1]; 2.35 µM (active) in assay [2]; 13.2 µM (active) in assay [3]; 14.8 µM (active) in assay [4]; 14.8 µM (active) in [5]; 6.62 µM (active) in [7]. Also, in assay [9], the Potency was 16.6 µM (active).
In the case of `N#C[C@H]1C[C@H]2C[C@@H]2N1C(=O)[C@@H](N)C12CC3CC(CC(O)(C3)C1)C2`, the Potency entry in [1], in assay [2], in [4], in assay [5], in assay [6] and in assay [7] was “inactive” each time. Further, the Potency result in assay [8] and in assay [9] was “inactive” throughout. For the same compound, the Potency in assay [3] is 3.72 µM (active).
For the compound `NC[C@@H]1O[C@@H](O[C@H]2[C@@H](O)[C@H](O[C@@H]3[C@@H](O)[C@@H](N)C[C@H](N)[C@H]3O[C@H]3O[C@H](CN)[C@@H](O)[C@@H](O)[C@H]3N)O[C@H]2CO)[C@H](N)[C@@H](O)[C@@H]1O`, the Potency entry in assay [1], in [2], in [3], in assay [4], in [5] and in [6] was “inactive” in each case. The Potency result in assay [7], in [8] and in [9] was “inactive” in each case.
On to `CC(C)=CC[C@@H](O)C1=CC(=O)c2c(O)ccc(O)c2C1=O`, for which the Potency was 0.418 µM (active) in assay [1]; 4.18 µM (active) in [2]; 1.32 µM (active) in assay [3]; 9.35 µM (active) in assay [5]; 1.18 µM (active) in assay [10].
With `O=c1c(-c2ccc(O)cc2)coc2cc(O[C@@H]3O[C@H](CO)[C@H](O)[C@H](O)[C@H]3O)ccc12`, the Potency entry in assay [1], in [2], in assay [4], in assay [5], in [6] and in assay [9] was “inactive” throughout. In addition, the Potency in assay [3] was 3.72 µM (active).
For `CC(C)C(C)C=CC(C)C1CCC2C3=CC=C4CC(O)CCC4(C)C3CCC21C` (centres undefined), the Potency result in [1], in assay [2], in [3], in [4], in assay [6] and in assay [10] was “inactive” each time. Further, in [5], the Potency is 18.7 µM (active).
Regarding `COc1ccc2cccc(CCNC(C)=O)c2c1`, the Potency result in [1], in assay [2], in assay [3], in [5], in [6] and in assay [7] was “inactive” each time. In addition, the Potency result in [8] is “inactive”.
On to `O=C(Nc1cc(Cl)cc2c1[nH]c1cnccc12)c1cccnc1`, for which the Potency is 10.5 µM (active) in assay [1], 13.2 µM (active) in assay [3] and 6.62 µM (active) in assay [6]. For the same compound, the Potency result in assay [2], in [4], in assay [5] and in [8] was “inactive” in each case.
